Measurements reported in PubChem BioAssay AID1345083 (National Center for Advancing Translational Sciences (NCATS), 2018).
The campaign covered roughly 94,000 compounds. About 6,200 (6.6%) were called active. Inconclusive results (about 31%) are left out. Calls come from the whole dose curve; as a rule, active = well fitted inhibition curve with a large enough effect; inconclusive = small, poorly fitted or top-dose-only effect; inactive = flat fitted curve, though single readings scatter. Shown is part of a subset that was picked to be rich in actives. A call without a number means that no potency is given here.
Potency is the fitted concentration of half-maximal effect.

Test: Cytotoxic Profiling in HEK 293 Cell Line of Diverse Libraries Using Quantitative High-Throughput Screening; note: nearly all actives have a fitted effect of over 60% in size
Details: HEK 293 viability, ATP luminescence (CellTiter-Glo), 48-72 h; series mostly up to 115 µM
In short: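 Viability of HEK 293 cells, plated at 250 cells/well, was judged by cellular ATP after compound treatment for 48 or 72 hr. Luminescence was imaged 10 min after CellTiter-Glo addition at room temperature.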
In the case of O=C(CC1CCCC1)N1CCOc2ccc(CN3CCCCC3)cc2C1, the Potency is reported as “inactive”. With O=C(NC[C@H]1O[C@@H](CO)[C@@H](O)[C@H]1N1CCOCC1)Nc1ccc(OC(F)(F)F)cc1 the Potency was “inactive”. In the case of COc1ccc(CC(=O)N2CCC(Cc3nc(-c4cnccn4)no3)CC2)cc1Cl, the Potency is reported as “inactive”. For CCOc1ccccc1NC(=O)Cn1c(=O)n(-c2ccccc2)c(=O)c2c1cc(C)n2C, the Potency was “inactive”. In the case of O=C(NC1CCCN(c2cc(-c3ccc(Cl)cc3)[nH]n2)C1)c1ccccc1F (stereo not drawn), the Potency is reported as 44.7 µM (active). For Cc1nc(C)c(C(=O)N2CCCN(S(=O)(=O)c3ccccc3)CCC(=O)NCC2)s1, the Potency was “inactive”. With CC(C)C[C@@H]1N[C@H](C(=O)NCc2ccc(F)cc2)Cc2cn(C)c3cccc1c23 the Potency was 70.8 µM (active). With COc1ccc2cc(-c3[nH]ncc3CN3CCN(c4cccc(C)n4)CC3)ccc2c1 the Potency was 20 µM (active). In the case of CN1[C@@H](CCC(=O)N2CCN(c3ccccn3)CC2)CNC(=O)[C@@H]2[C@H]1CCN2Cc1csnn1, the Potency is reported as “inactive”. In the case of C=CCN1CCC2(CCC1=O)CN(Cc1ncc[nH]1)CCN2C (stereo not drawn), the Potency is reported as “inactive”. With O=C1CCCCCN1C1CCN(Cc2ccc(C(F)(F)F)cc2)CC1 the Potency was 31.6 µM (active). For COCCN(C)Cc1ccc(CC2CCN(C(=O)C3(c4ccc(OC)cc4)CC3)CC2)cc1, the Potency was 39.8 µM (active). With CCCN(CC1CCOC1)C(=O)Nc1cc(C)ccc1OC (stereo not drawn) the Potency was “inactive”. For Cc1ccc(CN2CCOCCNC(=O)CC2)o1, the Potency was “inactive”. In the case of CN(C)CCN(C)C(=O)c1ccc2c(c1)NC(C)(COc1ccc3[nH]ccc3c1)CO2 (stereo not drawn), the Potency is reported as 112 µM (active). For CC(=O)N1CCC(NC[C@H]2O[C@H](Cc3cc(-c4cccc(O)c4)on3)CC[C@@H]2O)CC1, the Potency was “inactive”. With O=C(Nc1cnc(-c2cccc(Cl)c2)nc1)c1ccc(F)cc1 the Potency was 44.7 µM (active). With Cc1onc(-c2cnn(C)c2NCc2ccc(C#N)cc2)c1C(=O)N1CCN(C)CC1 the Potency was “inactive”. With CNC(=O)c1noc([C@@H]2CC(F)(F)CN2Cc2ccc(C)cn2)n1 the Potency was “inactive”. With Cc1cc(=O)n(CC(=O)N2C[C@H](CO)C[C@H](CN(C)C)C2)nc1C the Potency was “inactive”. With CN(C)C(=O)c1cccnc1OC1CCN(S(=O)(=O)c2ccc(F)c(F)c2)C1 (stereo not drawn) the Potency was “inactive”. For O=C1CCN(C(=O)C2COc3ccccc3O2)CCOCCN1 (stereo not drawn), the Potency was “inactive”. In the case of CC(C)CNC(=O)C1Cn2cccc2C(=O)N1CC(C)C (stereo not drawn), the Potency is reported as “inactive”. With C[C@@H](NC(=O)C1=C[C@@H](NC(=O)CC2(CC(=O)O)CCCC2)[C@@H](O)[C@H](O)C1)C(N)=O the Potency was “inactive”. In the case of CC(C)(C)c1ccnc(N[C@H]2CO[C@H]3[C@@H]2OC[C@@H]3NC(=O)CC2(CC(=O)O)CCCC2)n1, the Potency is reported as “inactive”. With Cn1ncc2c(C(=O)NCc3ccc4c(c3)OCO4)cc(-c3ccc(Cl)nc3)nc21 the Potency was “inactive”. For O=C(Cc1cccnc1)NC1CC(=O)N(Cc2cccc3ccccc23)C1 (stereo not drawn), the Potency was “inactive”. With COc1ccc2c(c1)OCC(C(=O)N1CCCN(c3ncccn3)CC1)C2 (stereo not drawn) the Potency was “inactive”. For CCOC(=O)C1CC1CN1CCCC12Cc1ccccc1CNC2=O (stereo not drawn), the Potency was “inactive”. With COC(=O)C1=CN(CC(=O)Nc2cccc(OC)c2)S(=O)(=O)N=C1C the Potency was “inactive”. In the case of Cc1nc(-c2cn(C3CCCN(C(=O)c4cc(F)ccc4F)C3)nn2)no1 (stereo not drawn), the Potency is reported as “inactive”. In the case of COC(=O)[C@@H]1Cc2c([nH]c3ccccc23)[C@H]2C[C@H](NCCNC(C)=O)C[C@@H](c3ccc(C)cc3)N21, the Potency is reported as 25.1 µM (active). For CN(C)C(=O)c1n[nH]c2c1CN(C(=O)c1ccccc1Br)CC2, the Potency was “inactive”. With Cc1oc(-c2cccc(Oc3ccccc3)c2)nc1CN1CCOC(CCN)C1 (stereo not drawn) the Potency was 28.2 µM (active). For COCCN1C(=O)c2cccn2CC1CNC(=O)c1ccccc1F (stereo not drawn), the Potency was “inactive”. In the case of O=C(NCc1ccncc1)C1CCN(C(=O)N2CC3CC(C2)[C@H]2CCCC(=O)N2C3)CC1 (stereo partly drawn), the Potency is reported as “inactive”. With O=C(O)c1cccc(-c2ccccn2)c1 the Potency was “inactive”. For CC(C)(CC(=O)O)CC(=O)N[C@H]1CO[C@H]2[C@@H]1OC[C@@H]2Nc1nccc(-c2ccc3c(c2)OCO3)n1, the Potency was “inactive”. In the case of COCCNC(=O)N1CCc2nn(Cc3ccccc3)c(=O)n2CC1, the Potency is reported as “inactive”. For O=C(Nc1ccc(-c2nnc3n2CCCC3)cc1)c1ccccn1, the Potency was “inactive”. In the case of CC1=C[C@@H](CN(C)CCc2ccccn2)[C@H](C(C)C)C[C@H]1Cc1nnc(-c2ccccc2F)o1, the Potency is reported as 44.7 µM (active). For CC1CCN(C(=O)CCNc2c(-c3ccc(F)cc3)nc3cnccn23)CC1, the Potency was “inactive”. For COc1ccc(-c2cc(N3CCCC(NC(=O)c4cccc(Cl)c4)C3)n[nH]2)cc1 (stereo not drawn), the Potency was 44.7 µM (active). In the case of Cn1c([C@H]2CCN(C3CCOCC3)C2)nc2ccccc21, the Potency is reported as “inactive”. In the case of O=C(c1ccoc1)N1CCCN(C(=O)C2COc3ccccc3C2)CC1 (stereo not drawn), the Potency is reported as “inactive”. For COc1cccc(-c2ccc(CN3CCCC3C(=O)NCc3ccccc3Cl)cc2)c1 (stereo not drawn), the Potency was 31.6 µM (active). With CCn1cnnc1CC1CCN(C(=O)c2cc(-c3ccc(F)cc3)nc3ccccc23)CC1 the Potency was “inactive”. For O=[N+]([O-])c1cccc(-c2noc([C@@H]3C[C@@H](O)CN3Cc3cccnc3)n2)c1, the Potency was “inactive”. For COc1cccc(NC(=O)NC[C@H]2O[C@@H](CO)[C@@H](O)[C@H]2N(C)CCN(C)C)c1, the Potency was “inactive”. In the case of CC/C=C(\C)CN1CCC2(CC1)Cc1ccccc1CNC2=O, the Potency is reported as “inactive”. For COc1cccc(C(=O)N2CCC(N3C(=O)c4c(c(C)nn4-c4ccccc4)C3C)C2)c1 (stereo not drawn), the Potency was 35.5 µM (active). In the case of CCCC(=O)N(C)CC1CCOCC1, the Potency is reported as “inactive”. With Cc1ccc(CNC(=O)N2CCC3(CC2)CC(N(C2CC2)S(C)(=O)=O)CCO3)cc1 (stereo not drawn) the Potency was “inactive”. For COc1ccc(CNC(=O)C2CCCCN2Cc2ccc(-c3ccccc3OC)cc2)cc1 (stereo not drawn), the Potency was 31.6 µM (active). With CN1C(=O)CS(=O)(=O)C12CCN(C(=O)C1(c3ccccc3)CC1)CC2 the Potency was “inactive”. In the case of Cc1cc2nc3n(c(=O)c2n1CC(=O)Nc1cccc(C(F)(F)F)c1)CCCC3, the Potency is reported as 28.2 µM (active). In the case of COc1ccccc1-c1cnc(Nc2ccncc2)c2c1CCO2, the Potency is reported as 63.1 µM (active). In the case of Cc1noc(C)c1S(=O)(=O)N1CCC(c2noc(-c3ccccn3)n2)C1 (stereo not drawn), the Potency is reported as “inactive”. For CC(C)CN1C(=O)c2cccn2CC1C(=O)NC1CCS(=O)(=O)C1 (stereo not drawn), the Potency was “inactive”. In the case of COC[C@H]1NC(=O)CC[C@H]1C(=O)NCc1cccc(C(F)(F)F)c1, the Potency is reported as “inactive”. In the case of COCc1ccc2c(c1)c(OC(C)(C)C(=O)N1CCN(C)CC1)nn2Cc1cccnc1, the Potency is reported as “inactive”. In the case of O=C(NCc1ccc(F)c(F)c1)C1CCCN(Cc2cccc(-c3cccs3)c2)C1 (stereo not drawn), the Potency is reported as 5.62 µM (active). In the case of CC(=O)Nc1cccc(-c2nnc3n2CCCC3)c1, the Potency is reported as “inactive”. In the case of CCCOCCCNC(=O)c1c(C)noc1-c1ccccc1Cl, the Potency is reported as “inactive”. For COCC(=O)N1C[C@@H](COc2cccnc2)[C@H](c2ccccn2)C1, the Potency was “inactive”. For Cc1ccc(S(=O)(=O)N2CC[C@H](c3nnc(-c4ccccc4)o3)C2)cc1, the Potency was “inactive”. In the case of COc1ccc(-c2nc(C3CC3)nc3c2CCN([S+](=O)([O-])c2ccccc2)CC3)cc1, the Potency is reported as “inactive”. With Cc1ccc(N2Cc3c(NCC4CC4)ncnc3N(C)CC2=O)cc1 the Potency was “inactive”. In the case of COc1ccccc1Nc1ccnc(N2CCN(C(=O)c3ccc(C(F)(F)F)cc3)CC2)n1, the Potency is reported as 39.8 µM (active). In the case of CN1CCCN(c2ccc(C(=O)N3CCC(N4CCOCC4)CC3)cn2)CC1, the Potency is reported as “inactive”. With CN1CCN(C(=O)CC2=C3CCCCC3NC2=O)CC1 (stereo not drawn) the Potency was “inactive”. In the case of NC(=O)[C@H](CCC(=O)O)NC(=O)[C@@]1(O)C[C@@H](O)[C@H](O)[C@@H](NS(=O)(=O)c2cccc(C(F)(F)F)c2)C1, the Potency is reported as “inactive”. For CCOc1ccc2c(n1)CCN(C(=O)Nc1ccc(OC)cc1C)C2, the Potency was “inactive”. For Cc1ccc2[nH]c(CCCn3cc(-c4nccn4C)nn3)nc2c1C, the Potency was “inactive”. With O=[S+]([O-])(c1ccccc1)N1CCC2(CC(c3cccnc3)=NO2)C1 (stereo not drawn) the Potency was “inactive”. For Cc1cccc(C(=O)N2C[C@@H](F)C[C@H]2C(=O)N2CCCCC2)c1, the Potency was “inactive”. With O=C1[C@@H]2C[C@@H](CN2Cc2ccc3ccccc3n2)Oc2ccccc2N1Cc1ccccc1 the Potency was 44.7 µM (active). In the case of Cc1occc1C(=O)N[C@@H]1CN(Cc2cccnc2)C[C@H]1CN(C)C, the Potency is reported as “inactive”. In the case of O=S(=O)(Cc1ccccc1)N1CCCC(Cc2nncn2CC2CC2)C1 (stereo not drawn), the Potency is reported as “inactive”. In the case of CCC(C(=O)Nc1ccc2c(c1)CN(Cc1cc(F)cc(F)c1)C(=O)CO2)c1ccccc1 (stereo not drawn), the Potency is reported as 44.7 µM (active). With Cn1ccc(Nc2nccc3c(=O)cc(-c4ccccn4)oc23)n1 the Potency was “inactive”. In the case of CCOc1ccccc1C(=O)N1Cc2cnc(Cc3ccc(OC)cc3)nc2C1, the Potency is reported as “inactive”. With Cc1noc(C)c1S(=O)(=O)N[C@@H]1C[C@H](Cn2cc(C3CC3)nn2)[C@@H](O)[C@H]1O the Potency was “inactive”. For CCCNC(=O)N(C1CCOCC1)C1CCN(S(=O)(=O)c2ccc(F)cc2)CC1, the Potency was “inactive”. With O=C(NCc1ccc(Cl)nc1)c1cn2c(n1)CN(C(=O)c1cccnc1)CC2 the Potency was “inactive”. In the case of Cc1noc(C)c1[S+](=O)([O-])N1CC(Oc2ccc(F)c(F)c2)C1, the Potency is reported as “inactive”. With COc1ncc(CN2CCc3ncc(C(=O)Nc4ccccc4)n3CC2)cn1 the Potency was “inactive”. With Cc1cc(S(=O)(=O)N2CCC(n3cnnc3C(C)C)CC2)ccc1F the Potency was “inactive”. In the case of COc1ccc(-c2[nH]nc3ncc(-c4cn[nH]c4)nc23)cc1F, the Potency is reported as “inactive”. For C=CCCCC(=O)Nc1ccc(NC(=O)C(C)(C)C)c(OC)c1, the Potency was “inactive”. With Cc1ccc(-c2cccc(CN3CCCC(NC(=O)c4ccc(C(F)(F)F)cc4)C3)c2)cc1Cl (stereo not drawn) the Potency was “inactive”. With O=C(NCCc1ccccc1)N1CCCCCC1CN1CCOCC1 (stereo not drawn) the Potency was “inactive”. In the case of CN(C)CCNC(=O)c1nc2nc(-c3ccccc3)c(-c3cccc(F)c3)cc2n1C, the Potency is reported as 50.1 µM (active). For COCCc1noc(CC2CCOC3(CCN(C(=O)C4CCCC4)CC3)C2)n1 (stereo not drawn), the Potency was “inactive”. With O=c1n(Cc2ccc(F)cc2)nc2n1CCCCC2 the Potency was “inactive”. For Nc1nc(C2CC(NC(=O)CCc3nc4ccc(F)cc4[nH]3)C2)cc(=O)[nH]1 (stereo not drawn), the Potency was “inactive”. With Cc1nn(-c2ccccc2)c(C)c1CN1CCCC12Cc1ccccc1CNC2=O (stereo not drawn) the Potency was “inactive”. With O=C(NCc1ccccc1)c1ccc2nc(-c3ccnc(Cl)c3)oc2c1 the Potency was “inactive”.
